One sequence from article PMC7862700, “An all-to-all approach to the identification of sequence-specific readers for epigenetic DNA modifications on cytosine” can be followed below.

What all share (experiment): DAPPL (digital affinity profiling via proximity ligation, sequencing); 10 mM Tris-HCl pH 7.5, 50 mM NaCl, 1 mM DTT, 4% glycerol, room temperature, 30 min; GST-TFs on glutathione beads, 16-mer random dsDNA library, 0.1% formaldehyde crosslink after washing; high values mean tight binding
One assay addresses T1, FEV (Homo sapiens, UniProt Q99581 1-238).
T1 sequence: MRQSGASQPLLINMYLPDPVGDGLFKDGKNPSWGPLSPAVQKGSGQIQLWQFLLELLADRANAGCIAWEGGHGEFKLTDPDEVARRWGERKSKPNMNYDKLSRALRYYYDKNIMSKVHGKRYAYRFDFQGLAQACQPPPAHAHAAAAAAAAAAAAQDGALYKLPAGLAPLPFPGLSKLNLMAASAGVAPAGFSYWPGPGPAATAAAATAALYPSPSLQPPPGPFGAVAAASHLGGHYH
The note with it: protein: recombinant; tags: N-terminal GST; dsDNA, one strand shown. In a few lines:
(§1)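 Human transcription factors were made in yeast as GST fusions, captured on glutathione beads and barcoded with DNA. With a tag-only sample included, the pool was incubated with 200 nmole of a random double-stranded 16-mer DNA library in Tris/NaCl/DTT/glycerol buffer at room temperature for 30 min, then crosslinked with 0.1% formaldehyde after washing, ligated by proximity, amplified and sequenced. For binding signal, each hexamer's read frequency for a factor is divided by its frequency for the tag-only sample.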

A further assay deals with ETV5 (Homo sapiens, UniProt P41161 1-510). The settings on record: protein: recombinant; tags: N-terminal GST; dsDNA, one strand shown. In a few lines:
as §1

The next assay has as its target HSF1 (Homo sapiens, UniProt Q00613 1-529). The note with it: protein: recombinant; tags: N-terminal GST; chain copies: 3; dsDNA, one strand shown. In a few lines:
as §1

The target in the next assay is T2, SPIC (Homo sapiens, UniProt Q8N5J4 1-248).
T2 sequence: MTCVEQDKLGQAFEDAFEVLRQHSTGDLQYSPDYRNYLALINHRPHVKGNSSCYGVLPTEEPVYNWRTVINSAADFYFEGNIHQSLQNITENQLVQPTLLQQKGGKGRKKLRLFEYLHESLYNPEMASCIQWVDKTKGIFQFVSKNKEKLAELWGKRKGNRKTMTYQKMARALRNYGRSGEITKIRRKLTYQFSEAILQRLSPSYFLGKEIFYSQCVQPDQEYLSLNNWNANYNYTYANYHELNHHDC
The note with it: protein: recombinant; tags: N-terminal GST; dsDNA, one strand shown. In a few lines: as §1

The next assay deals with ELF4 (Homo sapiens, UniProt Q99607 1-663). The settings on record: protein: recombinant; tags: N-terminal GST; dsDNA, one strand shown. In a few lines: as §1
Sequence of ELF4 (Q99607 whole entry): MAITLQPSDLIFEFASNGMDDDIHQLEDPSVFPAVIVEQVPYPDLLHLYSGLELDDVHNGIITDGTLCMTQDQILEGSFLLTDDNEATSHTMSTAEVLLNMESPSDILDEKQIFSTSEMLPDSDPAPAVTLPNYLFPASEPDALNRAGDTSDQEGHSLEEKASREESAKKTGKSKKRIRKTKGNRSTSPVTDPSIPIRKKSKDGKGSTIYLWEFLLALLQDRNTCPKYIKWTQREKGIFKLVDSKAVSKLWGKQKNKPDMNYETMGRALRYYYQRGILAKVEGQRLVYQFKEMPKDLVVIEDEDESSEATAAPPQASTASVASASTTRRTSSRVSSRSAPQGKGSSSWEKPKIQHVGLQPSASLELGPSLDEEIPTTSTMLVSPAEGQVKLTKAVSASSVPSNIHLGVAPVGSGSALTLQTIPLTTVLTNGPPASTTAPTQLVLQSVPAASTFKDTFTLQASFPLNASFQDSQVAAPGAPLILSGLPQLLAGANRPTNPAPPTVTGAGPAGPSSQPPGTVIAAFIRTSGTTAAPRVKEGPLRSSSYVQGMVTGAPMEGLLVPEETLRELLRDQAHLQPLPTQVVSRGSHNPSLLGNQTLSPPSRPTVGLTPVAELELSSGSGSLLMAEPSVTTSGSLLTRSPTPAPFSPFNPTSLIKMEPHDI
The target in another assay is T3, ELK4 (Homo sapiens, UniProt P28324-2 1-405).
T3 sequence: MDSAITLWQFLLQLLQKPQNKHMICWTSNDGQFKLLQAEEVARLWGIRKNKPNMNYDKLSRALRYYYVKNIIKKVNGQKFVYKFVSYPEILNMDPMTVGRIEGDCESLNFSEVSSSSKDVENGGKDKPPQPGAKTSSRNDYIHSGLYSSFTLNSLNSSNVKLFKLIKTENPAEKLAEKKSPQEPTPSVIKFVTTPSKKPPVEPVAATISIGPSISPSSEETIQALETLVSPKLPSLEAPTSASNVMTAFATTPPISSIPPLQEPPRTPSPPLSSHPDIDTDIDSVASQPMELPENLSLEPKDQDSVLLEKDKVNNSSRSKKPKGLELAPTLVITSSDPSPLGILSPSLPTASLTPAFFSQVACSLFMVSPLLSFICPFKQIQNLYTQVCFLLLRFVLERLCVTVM
The settings on record: protein: recombinant; tags: N-terminal GST; dsDNA, one strand shown. In a few lines: as §1

A further assay addresses T4, ETV2 (Homo sapiens, UniProt O00321 1-342).
T4 sequence: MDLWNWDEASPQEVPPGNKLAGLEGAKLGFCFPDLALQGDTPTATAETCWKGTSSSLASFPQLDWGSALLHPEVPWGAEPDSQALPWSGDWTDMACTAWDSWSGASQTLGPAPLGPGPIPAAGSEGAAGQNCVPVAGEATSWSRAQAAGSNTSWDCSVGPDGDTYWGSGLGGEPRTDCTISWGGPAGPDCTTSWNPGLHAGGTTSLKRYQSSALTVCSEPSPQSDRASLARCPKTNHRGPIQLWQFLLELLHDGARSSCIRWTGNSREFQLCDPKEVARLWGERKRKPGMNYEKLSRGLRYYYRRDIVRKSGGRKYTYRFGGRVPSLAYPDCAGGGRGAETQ
The settings on record: protein: recombinant; tags: N-terminal GST; dsDNA, one strand shown. In a few lines: as §1

For the next assay, the target named is T5, ELF3 (Homo sapiens, UniProt P78545 1-371).
T5 sequence: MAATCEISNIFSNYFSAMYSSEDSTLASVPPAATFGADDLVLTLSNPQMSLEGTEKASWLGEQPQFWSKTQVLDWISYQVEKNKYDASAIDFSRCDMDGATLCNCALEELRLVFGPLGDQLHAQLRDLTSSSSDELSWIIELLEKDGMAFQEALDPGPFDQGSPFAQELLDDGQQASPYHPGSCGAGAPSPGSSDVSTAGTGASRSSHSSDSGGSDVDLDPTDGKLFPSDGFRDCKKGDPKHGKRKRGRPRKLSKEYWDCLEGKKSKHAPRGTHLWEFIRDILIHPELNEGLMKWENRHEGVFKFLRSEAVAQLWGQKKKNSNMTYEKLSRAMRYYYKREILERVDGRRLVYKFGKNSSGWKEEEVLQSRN
The note with it: protein: recombinant; tags: N-terminal GST; dsDNA, one strand shown. In a few lines: as §1

A further assay concerns the target CRX (Homo sapiens, UniProt O43186 1-299). The settings on record: protein: recombinant; tags: N-terminal GST; dsDNA, one strand shown. In a few lines: as §1
A further assay deals with ETV1 (Homo sapiens, UniProt P50549 1-477). The note with it: protein: recombinant; tags: N-terminal GST; dsDNA, one strand shown. In a few lines: as §1
Sequence of ETV1 (P50549 whole entry): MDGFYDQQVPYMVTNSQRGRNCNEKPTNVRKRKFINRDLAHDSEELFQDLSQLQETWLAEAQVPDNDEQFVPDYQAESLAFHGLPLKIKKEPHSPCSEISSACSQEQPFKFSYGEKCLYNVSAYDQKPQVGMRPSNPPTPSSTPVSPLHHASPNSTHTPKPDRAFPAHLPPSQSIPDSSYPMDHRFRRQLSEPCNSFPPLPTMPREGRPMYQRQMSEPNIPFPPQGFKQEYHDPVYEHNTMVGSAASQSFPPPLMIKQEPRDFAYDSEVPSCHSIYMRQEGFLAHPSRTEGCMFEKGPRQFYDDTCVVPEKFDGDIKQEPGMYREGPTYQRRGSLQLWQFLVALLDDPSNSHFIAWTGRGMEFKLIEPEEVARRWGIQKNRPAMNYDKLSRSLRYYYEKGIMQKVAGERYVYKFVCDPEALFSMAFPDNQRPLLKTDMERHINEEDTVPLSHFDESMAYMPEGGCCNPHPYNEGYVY
For a further assay, the target named is T6, ERF (Homo sapiens, UniProt P50548 1-548).
T6 sequence: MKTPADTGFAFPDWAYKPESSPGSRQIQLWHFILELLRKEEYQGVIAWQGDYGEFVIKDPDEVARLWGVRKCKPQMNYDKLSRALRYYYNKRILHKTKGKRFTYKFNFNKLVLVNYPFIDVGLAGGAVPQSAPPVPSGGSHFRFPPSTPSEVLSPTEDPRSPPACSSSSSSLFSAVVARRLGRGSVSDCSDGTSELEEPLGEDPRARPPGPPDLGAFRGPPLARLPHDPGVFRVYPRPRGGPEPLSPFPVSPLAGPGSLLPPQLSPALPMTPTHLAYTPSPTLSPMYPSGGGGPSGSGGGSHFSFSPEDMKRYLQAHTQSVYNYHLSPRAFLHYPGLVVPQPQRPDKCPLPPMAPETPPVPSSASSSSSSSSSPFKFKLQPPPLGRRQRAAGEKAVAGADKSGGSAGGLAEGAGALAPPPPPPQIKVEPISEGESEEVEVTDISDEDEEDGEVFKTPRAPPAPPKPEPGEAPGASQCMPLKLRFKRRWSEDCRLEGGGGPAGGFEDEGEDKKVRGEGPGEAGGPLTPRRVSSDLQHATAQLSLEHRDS
The note with it: protein: recombinant; tags: N-terminal GST; dsDNA, one strand shown. In a few lines: as §1

A further assay deals with T7, ETV3L (Homo sapiens, UniProt Q6ZN32 1-361).
T7 sequence: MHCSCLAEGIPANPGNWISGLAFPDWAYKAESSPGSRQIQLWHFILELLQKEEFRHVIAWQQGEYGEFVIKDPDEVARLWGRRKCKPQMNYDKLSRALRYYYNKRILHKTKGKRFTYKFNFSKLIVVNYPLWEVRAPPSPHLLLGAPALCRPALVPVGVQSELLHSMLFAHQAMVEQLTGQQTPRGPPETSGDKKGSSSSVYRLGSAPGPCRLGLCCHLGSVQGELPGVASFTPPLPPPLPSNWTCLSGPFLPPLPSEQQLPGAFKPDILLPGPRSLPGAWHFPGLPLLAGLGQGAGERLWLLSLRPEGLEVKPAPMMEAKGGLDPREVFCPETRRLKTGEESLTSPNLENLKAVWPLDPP
The note with it: protein: recombinant; tags: N-terminal GST; dsDNA, one strand shown. In a few lines:
as §1

The target in another assay is T8, ETS2 (Homo sapiens, UniProt P15036 1-469).
T8 sequence: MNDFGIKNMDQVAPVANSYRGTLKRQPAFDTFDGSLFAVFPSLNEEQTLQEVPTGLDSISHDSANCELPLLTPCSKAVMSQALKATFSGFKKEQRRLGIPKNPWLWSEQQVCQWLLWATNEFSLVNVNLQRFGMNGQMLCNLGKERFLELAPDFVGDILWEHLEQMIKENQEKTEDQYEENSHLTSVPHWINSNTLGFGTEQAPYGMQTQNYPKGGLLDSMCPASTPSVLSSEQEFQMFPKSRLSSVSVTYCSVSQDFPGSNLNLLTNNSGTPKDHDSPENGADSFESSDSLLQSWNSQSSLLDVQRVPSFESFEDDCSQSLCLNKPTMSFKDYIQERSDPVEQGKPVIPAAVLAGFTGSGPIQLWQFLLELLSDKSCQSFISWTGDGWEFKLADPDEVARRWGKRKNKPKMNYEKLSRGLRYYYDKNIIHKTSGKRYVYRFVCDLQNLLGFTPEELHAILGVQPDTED
The note with it: protein: recombinant; tags: N-terminal GST; dsDNA, one strand shown. In a few lines: as §1

The target of another assay is T9, SPDEF (Homo sapiens, UniProt O95238 1-335).
T9 sequence: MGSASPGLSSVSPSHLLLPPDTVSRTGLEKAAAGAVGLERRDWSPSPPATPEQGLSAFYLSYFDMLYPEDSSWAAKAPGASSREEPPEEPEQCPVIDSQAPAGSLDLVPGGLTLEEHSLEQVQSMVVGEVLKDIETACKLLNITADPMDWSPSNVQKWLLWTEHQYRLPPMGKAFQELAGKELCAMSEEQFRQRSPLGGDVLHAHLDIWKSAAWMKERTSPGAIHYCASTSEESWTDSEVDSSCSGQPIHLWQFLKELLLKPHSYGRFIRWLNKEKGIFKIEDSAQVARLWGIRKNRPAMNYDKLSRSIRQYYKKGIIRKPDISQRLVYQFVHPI
The note with it: protein: recombinant; tags: N-terminal GST; dsDNA, one strand shown. In a few lines: as §1

The target in another assay is T10, ETV7 (Homo sapiens, UniProt Q9Y603 1-341).
T10 sequence: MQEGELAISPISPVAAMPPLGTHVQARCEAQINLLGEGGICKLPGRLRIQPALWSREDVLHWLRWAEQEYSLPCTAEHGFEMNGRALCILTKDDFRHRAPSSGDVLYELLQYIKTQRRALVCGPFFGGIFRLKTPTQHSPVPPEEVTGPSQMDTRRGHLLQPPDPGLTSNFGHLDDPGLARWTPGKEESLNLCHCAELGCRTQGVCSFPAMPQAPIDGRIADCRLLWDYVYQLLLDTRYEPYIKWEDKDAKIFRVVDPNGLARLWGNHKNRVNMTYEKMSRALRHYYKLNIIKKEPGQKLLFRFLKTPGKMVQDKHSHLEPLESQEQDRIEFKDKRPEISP
The settings on record: protein: recombinant; tags: N-terminal GST; dsDNA, one strand shown. In a few lines:
as §1

Another assay addresses T11, ELF5 (Homo sapiens, UniProt Q9UKW6-2 1-255).
T11 sequence: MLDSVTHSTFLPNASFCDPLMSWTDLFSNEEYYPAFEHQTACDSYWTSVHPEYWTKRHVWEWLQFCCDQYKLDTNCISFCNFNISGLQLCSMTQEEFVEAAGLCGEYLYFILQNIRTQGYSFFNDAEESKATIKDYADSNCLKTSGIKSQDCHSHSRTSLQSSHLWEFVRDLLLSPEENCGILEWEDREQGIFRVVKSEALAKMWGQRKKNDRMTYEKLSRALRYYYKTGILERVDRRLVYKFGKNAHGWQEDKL
The note with it: protein: recombinant; tags: N-terminal GST; dsDNA, one strand shown. In a few lines:
as §1

A further assay deals with T12, ETV3 (Homo sapiens, UniProt P41162-2 1-143).
T12 sequence: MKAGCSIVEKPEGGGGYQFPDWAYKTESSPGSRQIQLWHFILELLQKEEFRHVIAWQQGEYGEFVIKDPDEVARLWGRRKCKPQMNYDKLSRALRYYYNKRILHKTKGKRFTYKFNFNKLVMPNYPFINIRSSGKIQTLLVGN
The note with it: protein: recombinant; tags: N-terminal GST; dsDNA, one strand shown. In a few lines: as §1

A further assay has as its target ETV6 (Homo sapiens, UniProt P41212 1-452). The note with it: protein: recombinant; tags: N-terminal GST; dsDNA, one strand shown. In a few lines: as §1

Sequence of HSF1 (Q00613 whole entry): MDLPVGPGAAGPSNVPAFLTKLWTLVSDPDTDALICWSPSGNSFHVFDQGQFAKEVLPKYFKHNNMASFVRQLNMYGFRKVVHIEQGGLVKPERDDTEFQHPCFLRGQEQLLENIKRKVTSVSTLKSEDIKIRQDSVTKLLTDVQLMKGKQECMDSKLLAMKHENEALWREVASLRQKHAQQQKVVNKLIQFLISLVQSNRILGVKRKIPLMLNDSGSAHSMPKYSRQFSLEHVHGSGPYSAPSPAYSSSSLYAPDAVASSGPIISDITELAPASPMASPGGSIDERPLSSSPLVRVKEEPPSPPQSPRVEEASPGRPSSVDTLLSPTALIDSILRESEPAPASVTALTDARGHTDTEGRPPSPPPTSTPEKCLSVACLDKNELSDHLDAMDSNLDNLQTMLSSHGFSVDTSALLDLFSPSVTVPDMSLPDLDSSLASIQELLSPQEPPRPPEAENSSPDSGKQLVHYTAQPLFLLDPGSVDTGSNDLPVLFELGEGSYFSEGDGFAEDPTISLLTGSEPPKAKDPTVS
Sequence of CRX (O43186 whole entry): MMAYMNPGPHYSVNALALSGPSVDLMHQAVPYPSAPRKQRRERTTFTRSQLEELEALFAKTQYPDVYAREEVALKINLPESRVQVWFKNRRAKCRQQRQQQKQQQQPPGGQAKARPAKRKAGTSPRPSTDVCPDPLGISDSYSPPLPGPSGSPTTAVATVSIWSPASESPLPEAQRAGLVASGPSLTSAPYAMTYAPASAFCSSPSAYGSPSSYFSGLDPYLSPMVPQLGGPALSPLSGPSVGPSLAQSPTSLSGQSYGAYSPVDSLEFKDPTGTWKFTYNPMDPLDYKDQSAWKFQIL
Sequence of ETV6 (P41212 whole entry): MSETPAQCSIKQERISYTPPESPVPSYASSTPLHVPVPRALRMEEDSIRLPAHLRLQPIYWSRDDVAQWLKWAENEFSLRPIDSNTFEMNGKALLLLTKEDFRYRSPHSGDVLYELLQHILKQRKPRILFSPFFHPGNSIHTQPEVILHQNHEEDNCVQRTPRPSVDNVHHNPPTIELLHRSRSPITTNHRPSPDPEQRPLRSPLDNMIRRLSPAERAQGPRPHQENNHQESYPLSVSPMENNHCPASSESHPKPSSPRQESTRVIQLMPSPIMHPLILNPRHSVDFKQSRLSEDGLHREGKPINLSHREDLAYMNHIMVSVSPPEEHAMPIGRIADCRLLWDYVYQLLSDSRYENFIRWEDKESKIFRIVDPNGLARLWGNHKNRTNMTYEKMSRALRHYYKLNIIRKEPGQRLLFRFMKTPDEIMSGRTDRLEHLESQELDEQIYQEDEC
Sequence of ETV5 (P41161 whole entry): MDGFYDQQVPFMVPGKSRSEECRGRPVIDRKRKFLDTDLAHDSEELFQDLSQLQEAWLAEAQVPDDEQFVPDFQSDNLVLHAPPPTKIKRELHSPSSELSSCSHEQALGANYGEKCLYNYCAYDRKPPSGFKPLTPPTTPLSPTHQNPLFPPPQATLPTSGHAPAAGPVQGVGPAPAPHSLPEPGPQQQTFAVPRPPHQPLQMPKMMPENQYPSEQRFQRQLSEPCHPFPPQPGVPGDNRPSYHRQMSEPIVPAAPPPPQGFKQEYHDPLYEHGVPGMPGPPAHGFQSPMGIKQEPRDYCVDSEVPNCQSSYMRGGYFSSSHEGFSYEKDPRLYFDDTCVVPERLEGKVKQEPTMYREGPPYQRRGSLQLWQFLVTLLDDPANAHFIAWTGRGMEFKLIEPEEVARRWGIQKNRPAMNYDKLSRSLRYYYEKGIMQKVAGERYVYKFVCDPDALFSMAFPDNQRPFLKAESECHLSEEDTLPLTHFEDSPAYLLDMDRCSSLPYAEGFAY

In the case of GCGCTT, the binding signal in the assay with FEV was 1.37 fold enrichment (6-mer frequency, TF over GST control); with ETV5, 1.29 fold enrichment (6-mer frequency, TF over GST control); in the assay with HSF1 it was 1.16 fold enrichment (6-mer frequency, TF over GST control); with SPIC it was 1.26 fold enrichment (6-mer frequency, TF over GST control); with ELF4 it was 1.24 fold enrichment (6-mer frequency, TF over GST control); with ELK4, 1.36 fold enrichment (6-mer frequency, TF over GST control). The binding signal in the assay with ETV2 was 1.12 fold enrichment (6-mer frequency, TF over GST control); in the assay with ELF3, 1.04 fold enrichment (6-mer frequency, TF over GST control); in the assay with CRX, 1.39 fold enrichment (6-mer frequency, TF over GST control); with ETV1, 1.3 fold enrichment (6-mer frequency, TF over GST control); with ERF, 1.42 fold enrichment (6-mer frequency, TF over GST control); in the assay with ETV3L it was 1.3 fold enrichment (6-mer frequency, TF over GST control). Moreover, the binding signal with ETS2 was 1.37 fold enrichment (6-mer frequency, TF over GST control); with SPDEF, 1.2 fold enrichment (6-mer frequency, TF over GST control); with ETV7, 1.34 fold enrichment (6-mer frequency, TF over GST control); with ELF5, 1.31 fold enrichment (6-mer frequency, TF over GST control); with ETV3, 1.42 fold enrichment (6-mer frequency, TF over GST control); with ETV6, 1.33 fold enrichment (6-mer frequency, TF over GST control).
